This is an account of results in PubChem BioAssay (Tox21).

Test [1] in a line: qHTS assay for small molecule agonists of the p53 signaling pathway (AID 651631; calls by dose curve; also: nearly all actives have a fitted effect of over 15% in size). The procedure, abridged:
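We treat p53RE-bla HCT-116 cells with compounds for 16 h at 37 °C, add LiveBLAzer B/G FRET substrate for 2 h at room temperature, and measure fluorescence intensity.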
For orientation: Quantitative high-throughput screening tests each substance at several concentrations.

A short description of test [2]: qHTS assay for small molecules that induce genotoxicity in human embryonic kidney cells expressing luciferase-tagged ATAD5 (AID 651632). Also: nearly all actives have a fitted effect of over 15% in size. In a few lines: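 Genotoxicity read-out via ATAD5-luciferase: HEK293T cells, 16 hr compound incubation at 37C, Amplite detection.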
A short description of test [3]: qHTS assay for small molecule agonists of the p53 signaling pathway - cell viability (AID 651633; calls by dose curve;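 also: p53RE-bla HCT reporter cells with a stable beta-lactamase p53 reporter; series mostly up to about 83 µM; nearly all actives have a fitted effect of over 30% in size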). The procedure, abridged: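 Viability counter-read: CellTiter-Glo luminescence (30 min, room temperature) in the same p53RE-bla plates. These plates had been exposed to compounds for 16 h at 37 C.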
The nature of test [4]: qHTS assay for small molecules that induce genotoxicity in human embryonic kidney cells expressing luciferase-tagged ATAD5 - cell viability (AID 651634; calls by dose curve; also: nearly all actives have a fitted effect of over 25% in size). In a few lines: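 Live-cell protease activity (CellTiter-Fluor, fluorescence) indicates viability. HEK293T cells with luciferase-tagged ATAD5; 15.5 hr compound treatment at 37C.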
A short description of test [5]: qHTS assay for small molecule disruptors of the mitochondrial membrane potential - cell viability (AID 720634; calls by dose curve;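 also: human HepG2 liver cancer cells; series mostly up to about 83 µM; nearly all actives have a fitted effect of over 20% in size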). In a few lines: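 Human hepatoma HepG2 cells were treated for 1 hr with test chemicals, then given m-MPI dye and CellTiter-Glo. Cell viability reflects luminescence proportional to cellular ATP.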
A short description of test [6]: qHTS assay to test for compound auto fluorescence at 590 nm (red) in HepG2 cells (AID 720674). In a few lines: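 We screened compounds on adherent HepG2 cells, incubating them for an hour at 37 C in 5% CO2 before reading emission at 590 nm under 540 nm excitation; values reflect equivalence to Rose Bengal sodium fluorescence.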
The nature of test [7]: qHTS assay to test for compound auto fluorescence at 535 nm (green) in HepG2 cells (AID 720675).
Test [8] can be described thus: qHTS assay to test for compound auto fluorescence at 460 nm (blue) in HEK293 cells (AID 720678). The procedure, abridged:
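Intrinsic compound fluorescence is recorded in live HEK293 cultures after overnight incubation at 37C, 5% CO2, using excitation 405 nm and emission 460 nm. Values are referenced to triamterene.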

Test [9] can be described thus: qHTS assay to test for compound auto fluorescence at 590 nm (red) in HEK293 cells (AID 720679). The procedure, abridged:
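Red autofluorescence, HEK293 cells: 2,000 cells/well; attach 4-5 hr 37C; add 23 nL cpd or DMSO; incubate o/n 37C 5% CO2; read Ex540/Em590; Rose Bengal sodium reference.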

Test [10] is described as follows: qHTS assay to test for compound auto fluorescence at 535 nm (green) in HEK293 cells (AID 720680).
A short description of test [11]: qHTS assay to test for compound auto fluorescence at 460 nm (blue) in HEK293 cell free culture (AID 720681). The procedure, abridged:
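Blue fluorescence (Ex 405/Em 460 nm, triamterene-equivalent) was read immediately after pin transfer of compound or DMSO into medium (DMEM, 10% FBS) without cells.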

Test [12] is described as follows: qHTS assay to test for compound auto fluorescence at 535 nm (green) in HEK293 cell free culture (AID 720682). In a few lines:
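Green-channel intensity (Ex/Em 485/535 nm) was recorded from compound-treated wells containing only DMEM with 10% FBS. Fluorescein provided the equivalency standard.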

The nature of test [13]: qHTS assay to test for compound auto fluorescence at 590 nm (red) in HEK293 cell free culture (AID 720683). In a few lines:
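Red-channel autofluorescence of compounds in culture medium (DMEM, 10% FBS), no cells, measured at 540/590 nm. Rose Bengal sodium is the reference fluorophore for equivalence.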

Test [14] in a line: qHTS assay to test for compound auto fluorescence at 590 nm (red) in HepG2 cell free culture (AID 720684). In a few lines:
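Steps: dispense MEM/10% FBS medium, no cells; pin compound or DMSO vehicle; read red channel, Ex/Em 540/590 nm. Output given as Rose Bengal sodium equivalents.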

Test [15] in a line: qHTS assay to test for compound auto fluorescence at 460 nm (blue) in HepG2 cell free culture (AID 720685). In a few lines: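 Compound (23 nL) or DMSO pinned into cell-free MEM with 10% FBS; blue fluorescence read at 405/460 nm excitation/emission, expressed as auto-fluorescence equivalency to triamterene.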
Test [16] in a line: qHTS assay to test for compound auto fluorescence at 535 nm (green) in HepG2 cell free culture (AID 720686).
Test [17] is described as follows: qHTS assay to test for compound auto fluorescence at 460 nm (blue) in HepG2 cells (AID 720687). In a few lines: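 Blue-channel autofluorescence (Ex/Em 405/460 nm, triamterene-equivalent) was measured after 1 hr compound exposure at 37 C, 5% CO2. Cells were HepG2, plated overnight at 37 C in MEM plus 10% FBS.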
Test [18] in a line: qHTS assay to identify small molecule antagonists of the glucocorticoid receptor (GR) signaling pathway - cell viability counter screen (AID 720693). Also: nearly all actives have a fitted effect of over 55% in size.
Test [19] can be described thus: qHTS assay for identifying genotoxic compounds that show differential cytotoxicity against isogenic chicken DT40 cell lines with known DNA damage response pathways - wild type cell line (AID 743012). Also: nearly all actives have a fitted effect of over 60% in size. Also: potency is read from the fitted curve at half-maximal effect. In a few lines:
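Quantitative HTS on parental DT40 cells: 40 h compound treatment at 37 C/5% CO2, with viability then determined by CellTiter-Glo luminescence. Values serve as the DNA repair-proficient reference for differential cytotoxicity.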

Test [20] is described as follows: qHTS assay for identifying genotoxic compounds that show differential cytotoxicity against isogenic chicken DT40 cell lines with known DNA damage response pathways - Rev3 mutant cell line (AID 743014). Also: nearly all actives have a fitted effect of over 55% in size.
The nature of test [21]: qHTS assay for identifying genotoxic compounds that show differential cytotoxicity against isogenic chicken DT40 cell lines with known DNA damage response pathways - Rad54/Ku70 mutant cell line (AID 743015). Also: nearly all actives have a fitted effect of over 60% in size.
Test [22] is described as follows: qHTS assay to identify small molecule antagonists of the androgen receptor (AR) signaling pathway - cell viability counter screen (AID 743033; also: nearly all actives have a fitted effect of over 45% in size).
Test [23] is described as follows: qHTS assay to identify small molecule antagonists of the androgen receptor (AR) signaling pathway using the MDA cell line - cell viability counter screen (AID 743041; also: nearly all actives have a fitted effect of over 45% in size). In a few lines:
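Cells were plated at 3,000 per well and left 5 h. Compounds in DMSO were then pinned in, followed by R1881. After 16 h at 37C, CellTiter-Fluor fluorescence gave viability.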

The nature of test [24]: qHTS assay to identify small molecule antagonists of the thyroid receptor (TR) signaling pathway - cell viability counter screen (AID 743064). Also: nearly all actives have a fitted effect of over 50% in size. In a few lines:
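In rat pituitary GH3.TRE-Luc reporter cells co-exposed to compound and 1 nM T3 for 23.5 h, cytotoxicity was assessed with CellTiter-Fluor in the same wells, read by fluorescence.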

The nature of test [25]: qHTS assay to identify small molecule antagonists of the thyroid receptor (TR) signaling pathway (AID 743065). Also: series mostly up to about 70 µM; nearly all actives have a fitted effect of over 55% in size. In a few lines:
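Antagonism measured as loss of luciferase signal in GH3 cells stably carrying a TRE-luciferase reporter, co-treated with compound and T3 (1 nM final) for 23.5 h at 37 C. Viability was read in the same well by CellTiter-Fluor.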

For test [26], the system named is thyroid hormone receptor (rat, GH3 cells). Nature of the test: qHTS assay to identify small molecule agonists of the thyroid receptor (TR) signaling pathway (AID 743066; calls by dose curve).
The target of test [27] is Estrogen receptor (Homo sapiens) (UniProt P03372). Nature of the test: qHTS assay to identify small molecule antagonists of the estrogen receptor alpha (ER-alpha) signaling pathway (AID 743069; active = well fitted curve in the direction sought with a large enough effect in the signal ratio in the repeat runs, not every such curve was filed as active; the % refers to the signal ratio). The procedure, abridged:
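ER-alpha-UAS-bla GripTite HEK293 line; 2% charcoal-stripped FBS overnight; plated, 4 hr 37C/5% CO2; cpd in DMSO + 17beta-estradiol, 18 hr 37C; LiveBLAzer B/G FRET substrate 2 hr RT; fluorescence intensity.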

Test [28] has the same target. Nature of the test: qHTS assay to identify small molecule agonists of the estrogen receptor alpha (ER-alpha) signaling pathway (AID 743075; calls by dose curve;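 also: HEK293 GripTite cells with ER-alpha and UAS-driven beta-lactamase reporter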).
The target is the same in test [29]. Nature of the test: qHTS assay to identify small molecule agonists of the estrogen receptor alpha (ER-alpha) signaling pathway using the BG1 cell line (AID 743079). Also: nearly all actives have a fitted effect of over 20% in size.
Test [30] is described as follows: qHTS assay to identify small molecule antagonists of the estrogen receptor alpha (ER-alpha) signaling pathway using the BG1 cell line (AID 743080; calls by dose curve;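 also: BG1 cells stimulated with 17beta-estradiol alongside compound; series mostly up to about 70 µM; nearly all actives have a fitted effect of over 25% in size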). The procedure, abridged: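 Readout is ONE-Glo luminescence, taken 30 min at room temperature after reagent addition, preceded by a CellTiter-Fluor viability read; BG1-Luc-4E2 cells had received compound and 17beta-estradiol for 21.5 h at 37 C.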

The next test has as its target Aromatase (Homo sapiens) (UniProt P11511). Description: qHTS assay to identify aromatase inhibitors (AID 743083). Also: series mostly up to about 70 µM; nearly all actives have a fitted effect of over 55% in size.
A short description of test [31]: qHTS assay to identify aromatase inhibitors - cell viability counter screen (AID 743084).
A short description of test [32]: qHTS assay to identify small molecule that activate the aryl hydrocarbon receptor (AhR) signaling pathway - cell viability counter screen (AID 743086).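 Also: HepG2 liver cells carrying the AhR DRE luciferase reporter; series mostly up to about 70 µM; nearly all actives have a fitted effect of over 45% in size.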 In a few lines:
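Cytotoxicity counter screen: CellTiter-Fluor signal (30 min, 37 C) in 4000 HepG2 cells/well carrying the DRE-luciferase reporter, following 24 h compound exposure at 37 C.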

The target of test [33] is Peroxisome proliferator-activated receptor gamma (Homo sapiens) (UniProt P37231). Description: qHTS assay to identify small molecule agonists of the peroxisome proliferator-activated receptor gamma (PPARg) signaling pathway (AID 743094; active = well fitted activation curve with a large enough effect in the signal ratio in the repeat runs, not every such curve was filed as active; the % refers to the signal ratio). In a few lines:
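Stably transfected HEK293H cells (GeneBLAzer PPARg UAS-bla) were incubated with test substances for 17 h at 37C after a 5 h pre-incubation; beta-lactamase activity was then detected by FRET substrate fluorescence.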

Test [34] deals with Acetylcholinesterase (Homo sapiens) (UniProt P22303). Description: Acetylcholinesterase (AChE) small molecule antagonists: fluorescence cell-based qHTS assay (AID 1347398; calls by dose curve; also: nearly all actives have a fitted effect of over 50% in size). Particulars: Potency: AChE activity; outcome: AChE activity. In a few lines:
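Read-out is Thiolite Green fluorescence at Ex/Em = 490/520 nm, formed by reaction with thiocholine released when cellular AChE in SH-SY5Y cells hydrolyzes acetylthiocholine. Compounds were preincubated 30 min at 37 C before substrate.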

The target is the same in test [35]. Description: Acetylcholinesterase (AChE) small molecule antagonists: enzyme-based qHTS assay with human liver microsomes (AID 1347399; calls by dose curve; also: nearly all actives have a fitted effect of over 60% in size). Particulars: Potency: qHTS inhibition; outcome: qHTS inhibition. The procedure, abridged:
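Recombinant human AChE (50 mU/mL in the enzyme mix) and human liver microsomes (0.25 mg/mL final) were preincubated with compound and NADPH (0.25 mg/mL final) for 30 min at 37 C. Acetylthiocholine/DTNB was then added; thiocholine was read colorimetrically after 10 min at room temperature.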

For test [36] the target is unchanged. Description: Acetylcholinesterase (AChE) small molecule antagonists: enzyme-based qHTS assay (AID 1347397; calls by dose curve; also: nearly all actives have a fitted effect of over 55% in size). Particulars: Potency: AChE enzyme activity inhibition; outcome: AChE enzyme activity inhibition. The procedure, abridged: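 rhAChE 50 mU/mL (dispensed) + cpd or DMSO, 30 min RT; add DTNB/acetylthiocholine cocktail, 10 min RT; colorimetric thiocholine readout. qHTS, 1536-well format.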

For test [37], the target named is Glucocorticoid receptor (Homo sapiens) (UniProt P04150). Nature of the test: qHTS assay to identify small molecule agonists of the glucocorticoid receptor (GR) signaling pathway (AID 720691; active = well fitted activation curve with a large enough effect in the signal ratio in the repeat runs, not every such curve was filed as active; the % refers to the signal ratio). The procedure, abridged:
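Beta-lactamase reporter activity, read as fluorescence intensity, was measured in GR-bla HeLa cells exposed to compounds for 18 h at 37 C and then loaded with LiveBLAzer B/G FRET substrate for 2 h at room temperature.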

The nature of test [38]: qHTS assay to identify small molecule antagonists of the estrogen receptor alpha (ER-alpha) signaling pathway using the BG1 cell line - cell viability counter screen (AID 743081).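 Also: compound given together with 17beta-estradiol as the ER stimulus; series mostly up to about 70 µM; nearly all actives have a fitted effect of over 45% in size.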

Results filed as inconclusive are left out. Activity calls are given as the source filed them. Unless noted, calls follow the shape of the dose curve; as a rule, active = well fitted curve in the direction sought with a large enough effect in the repeat runs; inconclusive = weak or mixed curves; inactive = no such curve, though single readings can be large; an effect the other way counts as inactive or inconclusive.

Estrogen receptor (Homo sapiens), sequence (P03372 whole entry, looked up): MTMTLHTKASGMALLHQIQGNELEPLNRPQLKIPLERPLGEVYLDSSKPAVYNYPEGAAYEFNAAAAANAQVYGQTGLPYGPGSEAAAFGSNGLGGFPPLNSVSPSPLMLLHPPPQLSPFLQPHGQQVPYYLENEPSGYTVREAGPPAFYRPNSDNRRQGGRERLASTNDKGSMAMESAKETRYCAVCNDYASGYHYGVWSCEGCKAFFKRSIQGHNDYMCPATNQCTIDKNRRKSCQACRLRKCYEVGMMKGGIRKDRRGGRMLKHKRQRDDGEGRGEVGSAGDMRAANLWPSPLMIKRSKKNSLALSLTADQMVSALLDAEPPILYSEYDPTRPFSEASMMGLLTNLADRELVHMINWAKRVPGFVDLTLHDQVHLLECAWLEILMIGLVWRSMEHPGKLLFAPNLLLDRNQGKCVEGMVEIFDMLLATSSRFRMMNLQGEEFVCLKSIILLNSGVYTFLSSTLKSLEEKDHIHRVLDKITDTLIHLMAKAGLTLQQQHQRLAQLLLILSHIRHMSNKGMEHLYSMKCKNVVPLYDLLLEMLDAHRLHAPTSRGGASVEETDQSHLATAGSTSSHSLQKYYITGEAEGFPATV
Acetylcholinesterase (Homo sapiens), sequence (P22303 whole entry, looked up): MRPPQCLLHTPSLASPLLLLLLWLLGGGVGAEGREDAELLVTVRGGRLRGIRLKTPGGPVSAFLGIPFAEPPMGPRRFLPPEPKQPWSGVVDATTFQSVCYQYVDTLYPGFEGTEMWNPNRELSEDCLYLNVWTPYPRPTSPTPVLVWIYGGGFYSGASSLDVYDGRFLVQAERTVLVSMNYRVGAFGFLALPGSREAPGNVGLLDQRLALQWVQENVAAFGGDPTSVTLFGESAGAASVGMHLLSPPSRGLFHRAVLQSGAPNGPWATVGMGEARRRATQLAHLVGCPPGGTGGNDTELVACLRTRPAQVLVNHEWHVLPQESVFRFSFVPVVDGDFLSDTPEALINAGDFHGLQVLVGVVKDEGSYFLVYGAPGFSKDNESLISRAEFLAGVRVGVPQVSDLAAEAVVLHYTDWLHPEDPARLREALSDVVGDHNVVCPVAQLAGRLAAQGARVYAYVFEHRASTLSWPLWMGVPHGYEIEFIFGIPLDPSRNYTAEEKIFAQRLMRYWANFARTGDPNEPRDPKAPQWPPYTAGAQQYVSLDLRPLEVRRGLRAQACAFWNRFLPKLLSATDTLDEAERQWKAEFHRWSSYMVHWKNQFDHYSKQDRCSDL
Aromatase (Homo sapiens), sequence (P11511 whole entry, looked up): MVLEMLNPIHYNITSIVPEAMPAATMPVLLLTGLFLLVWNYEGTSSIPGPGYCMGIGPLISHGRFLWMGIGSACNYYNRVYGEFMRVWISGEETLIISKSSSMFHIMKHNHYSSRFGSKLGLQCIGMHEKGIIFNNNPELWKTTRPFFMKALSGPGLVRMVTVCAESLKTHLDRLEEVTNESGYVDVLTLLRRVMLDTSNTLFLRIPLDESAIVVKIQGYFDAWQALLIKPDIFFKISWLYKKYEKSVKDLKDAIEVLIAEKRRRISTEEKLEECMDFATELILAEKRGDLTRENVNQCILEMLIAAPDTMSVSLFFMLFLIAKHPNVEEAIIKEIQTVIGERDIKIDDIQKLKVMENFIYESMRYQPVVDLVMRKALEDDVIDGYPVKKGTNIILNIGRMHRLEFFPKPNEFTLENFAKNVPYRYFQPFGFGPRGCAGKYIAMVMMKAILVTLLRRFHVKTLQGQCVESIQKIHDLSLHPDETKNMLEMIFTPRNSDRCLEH
Glucocorticoid receptor (Homo sapiens), sequence (P04150 whole entry, looked up): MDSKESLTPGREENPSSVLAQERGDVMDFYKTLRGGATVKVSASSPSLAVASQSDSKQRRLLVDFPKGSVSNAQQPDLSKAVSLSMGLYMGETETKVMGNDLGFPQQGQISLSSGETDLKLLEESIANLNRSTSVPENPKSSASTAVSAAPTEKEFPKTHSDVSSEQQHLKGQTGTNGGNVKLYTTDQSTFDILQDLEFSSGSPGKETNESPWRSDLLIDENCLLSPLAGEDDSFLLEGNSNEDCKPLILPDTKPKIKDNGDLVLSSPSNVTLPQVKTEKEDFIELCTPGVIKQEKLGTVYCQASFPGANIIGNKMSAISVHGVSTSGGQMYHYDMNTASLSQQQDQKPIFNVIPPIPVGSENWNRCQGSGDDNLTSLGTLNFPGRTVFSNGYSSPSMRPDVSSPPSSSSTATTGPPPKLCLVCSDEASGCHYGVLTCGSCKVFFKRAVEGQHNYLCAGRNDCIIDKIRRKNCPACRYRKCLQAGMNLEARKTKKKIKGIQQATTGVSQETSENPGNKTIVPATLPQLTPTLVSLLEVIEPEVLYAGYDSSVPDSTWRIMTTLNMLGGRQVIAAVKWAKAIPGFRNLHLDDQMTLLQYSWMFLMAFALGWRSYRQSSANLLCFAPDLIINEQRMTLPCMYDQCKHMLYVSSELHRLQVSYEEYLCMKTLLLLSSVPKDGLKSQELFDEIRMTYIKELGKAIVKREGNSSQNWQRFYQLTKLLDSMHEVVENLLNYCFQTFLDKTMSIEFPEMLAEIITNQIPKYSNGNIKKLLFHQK
Peroxisome proliferator-activated receptor gamma (Homo sapiens), sequence (P37231 whole entry, looked up): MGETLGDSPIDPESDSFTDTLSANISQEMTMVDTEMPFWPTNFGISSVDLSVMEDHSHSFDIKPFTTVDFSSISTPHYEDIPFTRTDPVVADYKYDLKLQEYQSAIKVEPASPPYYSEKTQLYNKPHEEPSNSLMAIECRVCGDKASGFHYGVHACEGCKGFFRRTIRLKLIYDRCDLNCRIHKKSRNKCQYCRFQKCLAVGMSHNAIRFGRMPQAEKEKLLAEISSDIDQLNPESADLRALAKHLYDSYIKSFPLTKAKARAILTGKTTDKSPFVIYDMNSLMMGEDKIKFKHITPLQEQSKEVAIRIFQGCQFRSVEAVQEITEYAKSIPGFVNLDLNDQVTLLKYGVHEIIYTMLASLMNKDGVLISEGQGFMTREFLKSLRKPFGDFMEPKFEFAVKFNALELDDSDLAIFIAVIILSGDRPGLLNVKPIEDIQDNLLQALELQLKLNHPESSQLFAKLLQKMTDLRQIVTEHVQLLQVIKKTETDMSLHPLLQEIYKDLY

`Clc1ccc([C@@H]2C[C@H]3CC[C@@H]2N3)cn1`: the Potency result in [1], in test [3], in [4], in [18], in [19] and in [20] was “inactive” each time. For the same molecule, the Potency entry in [21], in [22], in test [24], in [25], in test [28] and in [29] was “inactive” in each case. The Potency entry (with Aromatase (Homo sapiens); in test [32]) was “inactive” in each case. In addition, the outcome in [2], in test [5], in [6], in [7], in test [8] and in test [9] was inactive. The molecule was called inactive in test [10], in test [11], in [12], in [13], in test [14] and in test [15]. For the same molecule, the molecule was called inactive in test [16], in test [17], in [23], in test [26], in test [27] and in [30]. The outcome in test [31] and in test [33] was inactive.
Turning to `Nc1cc(Cl)c(O)c(Cl)c1`, the Potency entry in [34] and in test [35] was “inactive” each time.
Take `CN1C(=O)N(c2ccccc2Br)Cc2cnc(Nc3ccc4c(c3)OCC(CO)O4)nc21` (stereo not given): the Potency result in test [36] and in [35] was “inactive” throughout.
For the molecule `CC[C@@H](O)C(C[C@@H](C)N(C)C)(c1ccccc1)c1ccccc1`, the result in test [2], in [5], in test [6], in test [7], in test [8] and in [9] was inactive. Further, the molecule was called inactive in [10], in test [11], in [12], in [13], in test [14] and in test [15]. In addition, the call in [16], in test [17], in [37], in test [23], in [27] and in test [30] was inactive. The outcome in [31] was inactive. For the same molecule, the Potency result (in [3]; in test [18]; in test [22]; in [28]; in test [38]; with Aromatase (Homo sapiens)) was “inactive” throughout. Besides, the Potency result in test [32] was “inactive”. Further, the Potency in [19] is 55.1 µM (active).
